Screening data: PubChem, National Center for Advancing Translational Sciences (NCATS)
TGFb inhibitor – blocks TGF-b signaling. 410,000 tested, 1.2% active. Potency, µM (top dose mostly 46.1 µM), for inactives: top-dose activity, negative = inhibition, hits mostly inhibitors. HepG2 CAGA-GFP TGF-b/SMAD3 reporter, GFP fluorescence, 18 h; TGF-beta stimulated, 500 pg/mL final; note: % is set by controls: 0 for no effect and ±100 for the full control effect; nearly all actives have a fitted effect of over 65% in size
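Cell-based qHTS in HEPG2 carrying a CAGA-GFP Smad reporter; compounds added before 500 pg/mL final TGF-beta, 18 h incubation at 37 degrees C, GFP fluorescence quantified per cell by imaging cytometry.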
S2 tox – cell viability loss in ATXN counter-screen. S2 cells (HEK-293 line with an ATXN2-luciferase reporter) viability, CellTiter-Fluor protease fluorescence, 24 h. Potency, µM (top dose mostly 56.7 µM), most hits filed as cytotoxic. 400,000 tested, 0.49% active. AID 651635; note: nearly all actives have a fitted effect of over 40% in size
HepG2 viability – HepG2 cytotoxicity, counter-screen for TGF-b inhibitors; HepG2 CAGA-GFP viability, ATP luminescence, 18 h; Potency, µM (titrated, usually from 46.1 µM), for the others: at the highest dose activity change, negative = cytotoxicity, most hits filed as cytotoxic; 410,000 tested, 0.76% active; AID 588856
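CellTiter-Glo luminescence gave cytotoxicity after 18 hours at 37 degrees C. The cells were HepG2 CAGA-GFP in 1% FBS DMEM, stimulated with 500 pg/mL TGF-beta after compound addition. %Activity was normalised to no-cell wells (complete cell-killing) and DMSO (no toxicity), and curves were fitted and classified.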
DT40 TDP1 no CPT – qHTS for Inhibitors of human tyrosyl-DNA phosphodiesterase 1 (TDP1): qHTS in cells in absence of CPT | 420,000 tested, 15% active | DT40 Tdp1-/- hTDP1 cells, no CPT, ATP luminescence, 48 h | Potency, µM (titrated, usually from 46.2 µM), inactives show top-dose activity change, negative = growth inhibition, usual class: inhibitors | AID 686978, 2013; note: % is set by controls: 0 for no effect and ±100 for the full control effect; nearly all actives have a fitted effect of over 55% in size
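Growth kinetics read by CellTiter-Glo luminescence after ≥48 hr at 37 °C. Cells: DT40 Tdp1-/- stably carrying human TDP1, 400 per well, compound exposure in the absence of CPT (DMSO vehicle).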
DT40 TDP1 CPT – growth inhibition of DT40 Tdp1-/-;hTDP1 cells with camptothecin (screen for TDP1 inhibitors); chicken DT40 Tdp1-/-;hTDP1 cells + 20 nM CPT, ATP luminescence, 48 h; Potency, µM (top dose mostly 46.2 µM), for the others: at the highest dose activity change, negative = growth inhibition, usual class: inhibitors; 420,000 tested, 12% active; AID 686979; note: % is set by controls: 0 for no effect and ±100 for the full control effect; nearly all actives have a fitted effect of over 55% in size
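Chicken DT40 Tdp1-/- cells stably complemented with human TDP1 were seeded at 400 cells/well in medium containing 20 nM camptothecin, exposed to pin-transferred compounds, and grown at 37 °C for at least 48 hr. Viability was read as ATP luminescence.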
ATXN2 expr inh – reduces ATXN2 reporter expression in HEK-293 cells | HEK-293 ATXN2-luciferase reporter, luminescence, 24 h | AID 1745845 | Potency, µM (top dose mostly 57 µM), for inactives: at the top dose activity change, negative = inhibition, usual class: inhibitors | 360,000 tested, 0.72% active; note: % is set by controls: 0 for no effect and ±100 for the full control effect; nearly all actives have a fitted effect of over 55% in size
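ATXN2-luciferase reporter cells (luciferase flanked by upstream and downstream ATXN2 gene portions) were treated 24 h at 37 °C with compounds at up to 57 uM. SteadyGlo luminescence gave expression; GF-AFC fluorescence gave viability.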
* hit, by the source's call; i = inactive; ? = inconclusive; . = no result given; [ ] = dose if it differs, or a comment. Shown are actives, neighbours in structure and some others; about 17% of the full set was active somewhere. Calls come from the whole dose curve; as a rule, active = well fitted curve in the direction sought with a large enough effect; inconclusive = small, poorly fitted or top-dose-only effect, or another doubt; inactive = no such curve, though single readings can be large; an effect the other way counts as inactive or inconclusive. Potency is the fitted concentration of half-maximal effect.

SMILES	TGFb inhibitor	S2 tox	HepG2 viability	DT40 TDP1 no CPT	DT40 TDP1 CPT	ATXN2 expr inh
CCc1ccc(-c2cc(C)no2)cc1S(=O)(=O)NCc1ccco1	3%	i	-2%	?	21µM*	10%
COc1ccc(-c2ccc(CN3C(CC(C)C)C(=O)N(Cc4cn(Cc5ccco5)nn4)CCS3(=O)=O)cc2)cc1 (stereo not given)	-4%	i	-54%	7.3µM*	7.3µM*	-27%
NC(=S)N/N=C/c1coc2ccc(F)cc2c1=O	1%	i	13%	0%	0%	-1%
CNC(=O)C1CCC(Cn2c(=O)c3sccc3n(Cc3ccc(F)cc3)c2=O)CC1 (stereo not given)	-3%	i	-6%	8.2µM*	8.2µM*	4%
CSc1nc2nc3c(cc2c(=O)n1-c1ccccc1C)CCCC3	?	?	17%	7.3µM*	7.3µM*	?
CCN1CCN(C(=O)c2cc(COc3c(C)cccc3C)on2)CC1	12%	i	-2%	-14%	-25%	6%
COCCCn1c(=N)c(C(=O)NCc2ccco2)cc2c(=O)n3ccccc3nc21	0%	.	9%	-28%	-1%	-17%
CCOc1ccc(C(=O)NCC(c2cccs2)N2CCOCC2)cc1 (stereo not given)	0%	i	4%	-2%	-14%	5%
O=C(Cc1ccc(OCCc2ccccc2)cc1)NO	-10%	.	-37%	?	?	.
CCOC(=O)N1CCC(NC(=O)c2ccc(CNS(=O)(=O)c3ccc(F)cc3)cc2)CC1	5%	i	-10%	-18%	-13%	-6%
Cc1nn(C)c(Oc2ccccc2)c1CCNS(=O)(=O)c1ccc(Cl)cc1	-17%	?	-5%	16µM*	16µM*	-18%
O=C(/C=C/c1ccccc1)OCCCCN=C1NS(=O)(=O)c2ccccc21	1%	i	0%	26µM*	9.2µM*	-3%[11.3 µM]
CN(C)C(=O)COC(=O)c1ccccc1OCC(=O)Nc1ccc(SC(F)F)cc1	-11%	i	-18%	9.2µM*	?	-17%
COC(=O)CN1C(=O)C2(C(C#N)=C(N)Oc3c2c(C)nn3-c2ccccc2)c2ccccc21 (stereo not given)	?	i	-37%	21µM*	?	-3%
O=C(C[n+]1cc(-c2ccccc2)n2c1CCC2)OCc1ccccc1	5%	i	10%	-19%	11%	10%
CC(C)NC(=O)c1cn(C2CCCN(C(=O)c3cc4ccccc4oc3=O)C2)nn1 (stereo not given)	.	i	.	-14%	23%[9.04 µM]	.
C[C@H](CO)N1C[C@H](C)[C@@H](CN(C)Cc2cccc(F)c2)Oc2cc(-c3cccc(C#N)c3)ccc2S1(=O)=O	-2%	?	-17%	23µM*	?	?
O=C(Nc1cccc(F)c1)c1ccc(-c2ccccc2Cl)o1	?	i	-44%	16µM*	?	22%
COc1ccc(NC(=O)c2cc(S(=O)(=O)NCCC3=CCCCC3)ccc2F)cc1	?	?	-37%	23µM*	26µM*	?
CCS(=O)(=O)NCCCc1ccccc1	-2%	i	-6%	?	21µM*	-2%
COc1cc(NC(=O)N2CCC(CN3CCCCCC3)CC2)cc(OC)c1OC	0%	.	-1%	-2%	2%	.
Cc1ccc(C)c(N2CCN(CCCNC(=O)c3ccc4nc(N5CCCCC5)sc4c3)CC2)c1	-3%	i	-2%	10µM*	18µM*	54%
CCOCc1cc(CN2CCN(c3ccccc3OC)CC2)c(O)c2ncccc12	.	.	1.6µM*	5.2µM*	5.2µM*	.
CC1(C(=O)NS(=O)(=O)C2CC2)CCCN(C(=O)c2cccs2)C1 (stereo not given)	6%	i	-4%	6.5µM*	5.2µM*	6%
